Screens as filed in PubChem.
D1 potentiator = human D1 dopamine receptor positive modulation; P21728; HEK293 TREx D1 cells, calcium flux, dopamine EC20 potentiation; potentiation, % at 10 µM; hit rate 0.036% among 360,000; AID 504651; in the data active = potentiation above about 30%; note: 0% is about no effect
Target sequence (P21728 whole entry, looked up): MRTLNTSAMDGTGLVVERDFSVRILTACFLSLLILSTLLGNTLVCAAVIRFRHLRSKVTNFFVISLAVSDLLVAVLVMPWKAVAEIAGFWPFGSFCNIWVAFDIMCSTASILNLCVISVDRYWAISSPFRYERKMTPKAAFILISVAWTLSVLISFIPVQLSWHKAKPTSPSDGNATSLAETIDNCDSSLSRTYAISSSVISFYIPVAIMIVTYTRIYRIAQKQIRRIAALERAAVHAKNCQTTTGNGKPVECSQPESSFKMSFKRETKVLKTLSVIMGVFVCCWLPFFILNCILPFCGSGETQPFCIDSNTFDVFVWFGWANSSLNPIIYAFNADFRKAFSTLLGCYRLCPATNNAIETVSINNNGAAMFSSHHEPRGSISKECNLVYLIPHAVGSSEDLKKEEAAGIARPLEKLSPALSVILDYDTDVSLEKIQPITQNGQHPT
TRHR PAM = allosteric enhancers of human TRH receptor; TRHR cells, fluo-8 calcium fluorescence, EC20 TRH enhancement; AID 493056; enhancement, % at 2 µM; hit rate 0.66% among 360,000; P34981; in the data active = enhancement above about 30%; note: 0% is about no effect
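Enhancer read-out: after compound pinning and an initial kinetic agonist-mode read, an EC20 of TRH (10 nM final) was injected and fluo-8 calcium signal (Ex 480/Em 530) followed at 1 s/cycle for 100 cycles in TRHR-expressing cells.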
Glioma ERSR ind = ER stress response induction in glioma | hit rate 0.02% among 420,000 | Potency, µM, for the others: at the top dose activation, actives largely listed as activators | U87-MG GRP78 promoter luciferase reporter, 16 h; active = well fitted activation curve with a large enough effect; note: potency is the fitted concentration of half-maximal effect; series mostly up to about 76 µM; % of control where 0% means no effect; nearly all actives have a fitted effect of over 35% in size
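Stably transfected U87-MG glioma cells carrying a GRP78-based luciferase sensor; 16 h compound incubation. Luminescence end-point read 10 min after Bright-Glo addition at room temperature.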
D1 antagonist = antagonists of human D1 dopamine receptor; activity change, negative = inhibition, % at 10 µM; AID 504652; HEK293 TREx D1 cells, calcium flux, dopamine EC80; stronger effect = lower value; hit rate 3.2% among 360,000; P21728; in the data active = activity change below about -30%; note: % is set by controls: 0 for no effect and ±100 for the full control effect
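Antagonism measured as reduced calcium response to an EC80 dopamine addition following 180 s compound pre-read; cells were inducible HEK293 Trex D1 plated overnight at 30 C, read kinetically at 1 cycle/sec.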
TRHR agonist = agonists of human TRH receptor | P34981 | TRHR cells, calcium flux fluo-8, FDSS agonist mode | activation, % at 2 µM | hit rate 0.18% among 360,000 | AID 493084; note: 0% is about no effect
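Fluo-8-loaded TRHR cells; 10 s baseline, compound added, kinetic Ca2+ fluorescence read 1/s, agonist mode.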
D1 ag = agonists of human D1 dopamine receptor; P21728; HEK293 T-REx D1 cells, calcium flux, agonist mode; activation, % at 2 µM; hit rate 1% among 360,000; AID 504660; note: 0% is about no effect
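Agonism was scored from calcium flux recorded over 180 s (1 read/s) after pintool compound addition, following a 10-cycle baseline. Cells were inducible force-coupled HEK293 TREx D1, plated overnight at 30 C and loaded with no-wash calcium dye.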
* marks the source's active call; other numbers are inactive results; . = no result shown. This is a sample that favours compounds with a hit; in the whole collection about 4% have one here. Cut-off read from the data, not from the text of the source, unless noted: active = activation above about 30%; inactive = the rest.

SMILES | D1 potentiator | TRHR PAM | Glioma ERSR ind | D1 antagonist | TRHR agonist | D1 ag
O=C(NCc1ccc(F)cc1)c1cc(C2CCCCN2S(=O)(=O)c2ccccc2)on1 (stereo not given) | . | . | -3.9% | . | . | .
O=C(NCc1ccc2c(c1)OCO2)Nc1cccc(Cl)c1 | -10.2 | -6.4 | 5.2% | -41.2* | -0.4 | 14.4
O=C(CCCn1c(=O)[nH]c2ccccc2c1=O)N1CCN(c2ccccn2)CC1 | -4.6 | 1.2 | -3.0% | -1.2 | 0.5 | -2.2
COc1ccc(Cl)cc1NC(=O)Nn1cnnc1 | -6.2 | -7.1 | -3.7% | -6.8 | -0.8 | 0.2
S=C(N/N=C/c1ccccc1)N1CCOCC1 | -4.0 | -9.6 | 3.1% | -2.5 | 0.4 | 1.9
O=C(c1cnsn1)N1CCCC(Nc2ccc(F)c(F)c2)C1 (stereo not given) | -4.6 | 4.6 | -4.8% | -64.5* | -0.5 | 1.4
Cc1ccc(C)c(N2CCN(C(=O)c3cnc4c(-c5ccccc5)c(C)nn4c3C)CC2)c1 | -5.8 | 1.0 | -1.8% | -8.1 | 0.0 | 9.6
COc1ccc(CC(C(=O)Nc2ccc(OC)cc2)c2nn[nH]n2)cc1 (stereo not given) | -2.9 | 2.4 | -0.8% | 11.0 | -0.3 | 1.7
COc1ccc(CNC(=O)C(C)Sc2ccc(S(=O)(=O)N3CCOCC3)cn2)cc1 (stereo not given) | 2.1 | -3.3 | -3.1% | -31.7* | 0.3 | 5.4
CCC(=O)N1N=C(c2ccc(NS(=O)(=O)c3ccc(C)cc3)cc2)CC1c1ccco1 (stereo not given) | . | . | -6.6% | . | . | .
CC(C)CCOc1cccc(OCC(=O)Nc2ccncc2)c1 | -6.2 | -4.0 | -4.3% | -30.7* | 0.8 | 12.6
COc1ccc(-c2nc(NC(C)=O)sc2-c2ccccc2)cc1 | -14.2 | -5.1 | 1.3% | -32.5* | -1.6 | 3.0
COCCN1CCN(C(=O)c2cnn(-c3nccc(-c4ccccc4OC)n3)c2-c2ccco2)CC1 | . | . | -1.1% | . | . | .
CC(=O)CCC(=O)NC1CCCc2c1cnn2-c1ccc(C(C)(C)C)cc1 (stereo not given) | -3.2 | 1.9 | -1.3% | -37.4* | -0.1 | 12.0
CC[C@H](C)[C@H](NC(=O)[C@H](C)NC(=O)CNC(=O)[C@H](CCCN=C(N)N)NC(=O)[C@H](C)NC(=O)[C@H](CC(C)C)NC(=O)[C@H](CCC(=O)O)NC(=O)[C@H](CC(C)C)NC(=O)[C@H](C)NC(=O)[C@@H](N)CCC(=O)O)C(=O)N[C@@H](Cc1ccccc1)C(=O)N[C@@H](CCC(N)=O)C(=O)N[C@@H](C)C(=O)O | . | . | -7.1% | . | . | .
O=C1c2cccc3c(N4CCCCC4)ccc(c23)C(=O)N1c1ccccc1O | 4.0 | 6.0 | -0.9% | -3.6 | 95.7* | 203.6*
CCOc1ccc(N2C(=O)CC(NC3CCN(C(=O)c4cccs4)CC3)C2=O)cc1 (stereo not given) | -3.9 | 2.3 | 0.2% | 28.8 | -0.2 | 78.5*
O=C1c2cccc3c(N4CCCCC4)ccc(c23)C(=O)N1c1ccc(O)cc1 | -2.8 | -5.6 | 4.1% | 19.6 | 133.5* | 359.0*
COc1ccc2[nH]cc(C(O)CN3CCN(c4ccccc4F)CC3)c2c1 (stereo not given) | -14.6 | -0.1 | -3.1% | -61.6* | 0.2 | 18.5
CCOc1cccc(CNCc2ccncc2)c1 | 3.2 | 10.9 | -3.6% | 13.7 | 0.1 | 8.6
O=C1COc2ccc(S(=O)(=O)N3CCN(c4ccccc4)CC3)cc2N1 | -6.2 | 1.5 | 0.2% | 2.6 | 0.2 | 3.2
O=S(=O)(Nc1ccc(Cl)cc1)c1ccc(NS(=O)(=O)c2ccc3c(c2)OCCO3)cc1 | -2.3 | 3.5 | 1.0% | -10.6 | 2.1 | 61.2*
c1nc(C2CCCCC2)cc2cc3c(cc12)OCO3 | . | . | -0.5% | . | . | .
COc1cc(CNCCc2ccc(S(N)(=O)=O)cc2)ccc1OCC(=O)NC(C)(C)C | -0.5 | 6.1 | 0.8% | 7.1 | 1.2 | 2.0
Cc1occc1C(=O)Nc1nnc(C(F)(F)F)s1 | 1.4 | -9.7 | 0.4% | -30.1* | 2.0 | 9.0
COc1cccc(CNC(=O)c2cccnc2Sc2ccccc2)c1 | -1.3 | 1.5 | 4.6% | 4.6 | -0.9 | 3.0
CCOc1ccc(Sc2cc(C(=O)NCc3ccccc3Cl)c3ccccc3n2)cc1 | -2.5 | 10.6 | -4.9% | -36.5* | 1.4 | 3.9
COC(=O)c1scc(C#N)c1N/N=C(\C#N)S(=O)(=O)c1ccc(Cl)cc1 | -4.7 | -24.5 | -2.0% | -32.4* | 0.0 | 18.3
NC(=O)C1CCN(c2nc(-c3cc4ccccc4o3)cs2)CC1 | -5.9 | 4.5 | 4.5% | -33.4* | -0.8 | 22.8
